# Compound activity: PubChem, National Center for Advancing Translational Sciences (NCATS)
# FLuc counter: qHTS profiling assay for firefly luciferase inhibitor/activator using purifed enzyme and Km concentrations of substrates (counterscreen for miR-21 project); Luciferin 4-monooxygenase (Photinus pyralis), P08659; actives 6.9% (n = 360,000); Potency, µM (titrated, usually from 57.5 µM), for inactives: top-dose activity change, negative = inhibition, actives largely listed as inhibitors; purified FLuc, Km substrates, luminescence inhibition;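 also: plate controls were vehicle for no effect and reference inhibitor for full effect; nearly all actives have a fitted effect of over 55% in size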
# Target sequence (P08659 whole entry, looked up): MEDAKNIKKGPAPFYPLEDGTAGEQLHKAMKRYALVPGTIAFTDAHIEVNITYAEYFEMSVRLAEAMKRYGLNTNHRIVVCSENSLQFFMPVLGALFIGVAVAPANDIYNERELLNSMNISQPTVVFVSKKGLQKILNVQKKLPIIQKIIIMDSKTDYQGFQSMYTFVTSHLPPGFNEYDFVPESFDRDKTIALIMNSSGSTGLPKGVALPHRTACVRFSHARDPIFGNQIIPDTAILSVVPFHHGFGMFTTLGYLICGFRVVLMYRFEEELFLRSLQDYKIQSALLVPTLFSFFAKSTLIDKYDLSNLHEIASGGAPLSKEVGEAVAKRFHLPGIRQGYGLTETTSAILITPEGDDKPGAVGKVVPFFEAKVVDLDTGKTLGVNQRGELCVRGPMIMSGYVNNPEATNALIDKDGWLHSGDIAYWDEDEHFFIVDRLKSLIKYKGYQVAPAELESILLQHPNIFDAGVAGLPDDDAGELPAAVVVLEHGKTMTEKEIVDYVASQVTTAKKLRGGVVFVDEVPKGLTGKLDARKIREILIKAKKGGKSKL
#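 Purified P. pyralis luciferase, 10 nM final, with Km-level 10 uM D-luciferin and 10 uM ATP in 50 mM Tris acetate pH 7.5, 10 mM Mg acetate, 0.01% Tween-20, 0.05% BSA; 6-point qHTS titration about 60 µM downward; luminescence read.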
# NPC1 prom act: qHTS Assay for NPC1 Promoter Activators; AID 485313, 2010; Potency, µM (series often up to 9.22 µM), for inactives: at the top dose activation, usual class: activators; actives 2.4% (n = 320,000); Huh7 NPC1 promoter luciferase reporter, 24 h; also: % of control where 0% means no effect; nearly all actives have a fitted effect of over 60% in size
#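 In 1536-well qHTS, Huh7 cells harboring an NPC1 promoter–luciferase construct received compound for 24 h; activation was quantified by luminescence following luciferase reagent addition.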
# SMN2 splice up: qHTS Assay for Enhancers of SMN2 Splice Variant Expression | actives 2.8% (n = 210,000) | Potency, µM (top dose mostly 46.1 µM), for the others: at the highest dose activity change, positive = activation, most hits filed as activators | HEK293 SMN2-luciferase splicing reporter, luminescence, 30-36 h | AID 1458, 2008; also: % of control where 0% means no effect; nearly all actives have a fitted effect of over 55% in size
#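 qHTS luciferase splicing reporter: luminescence rises when SMN2 exon 7 is included in transfected HEK293 cells. Compound exposure lasted 30-36 h at 37C, with 4.5 mM final sodium butyrate as control, followed by a ONE-Glo read.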
# Rab9 prom act: qHTS Assay for Rab9 Promoter Activators | Potency, µM (highest dose often 9.22 µM), for the others: at the highest dose activation, negative = inhibition, actives largely listed as activators | Huh7 Rab9 promoter-luciferase reporter, luminescence, 24 h | AID 485297, 2010 | actives 2.8% (n = 320,000); also: % of control where 0% means no effect; nearly all actives have a fitted effect of over 60% in size
#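 Huh7 cells stably carrying Rab9 promoter–luciferase reporter, plated 1500 cells/well, compound added after 2 h and incubated 24 h at 37 °C; luciferase luminescence then read after 10 min with detection reagent.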
# ELG1 genotox: qHTS screen for small molecules that induce genotoxicity in human embryonic kidney (HEK293T) cells expressing luciferase-tagged ELG1 | HEK293T ELG1-luciferase reporter, luminescence, 16 h | Potency, µM (doses to about 46 µM), inactives show at the highest dose activity change, positive = activation, hits mostly activators | actives 1.3% (n = 330,000) | AID 504466, 2011; also: % of control where 0% means no effect; nearly all actives have a fitted effect of over 60% in size
#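 DMSO vehicle served as control against compound-treated ELG1-luciferase HEK293T cells; exposure lasted 16 hr at 37 °C and 5% CO2, followed by ONE-Glo luminescence detection after 30 min.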
# * hit, by the source's call; u = inconclusive; x = not tested or not shown; ! = not active in a repeat; [ ] = remark or other dose. Only some compounds are listed: those with a hit (about 7.4% of all), similar ones and a draw of the others. Calls follow the shape of the dose curve; as a rule, active = well fitted curve in the direction sought with a large enough effect; inconclusive = small, poorly fitted or top-dose-only effect, or another doubt; inactive = no such curve, though single readings can be large; an effect the other way counts as inactive or inconclusive. Potency is read from the fitted curve at half-maximal effect.
SMILES,FLuc counter,NPC1 prom act,SMN2 splice up,Rab9 prom act,ELG1 genotox
Cc1ccc2c(c1)sc(=NC(=O)c1cccs1)n2C,0.15µM*,3.5µM*,16%,3.5µM*,0.52µM*
COC(=O)c1c(NC(=O)c2cnccn2)sc2c1CCC2,4%,1%,u,2%,4%
O=S(=O)(Nc1ccc(Br)cn1)c1ccc2ccccc2c1,-8%,-5%,x,3%,3%
CCCN1CCN(CCCNC(=O)c2cnn(-c3ccc(F)cc3)c2-n2cccc2)CC1,0%,x,x,x,x
COc1cccc(OC)c1C(=O)Nc1nc2c(s1)CCc1ccccc1-2,-1%,x,11%,x,x
Brc1ccc(/C=N/Nc2ccccc2)cc1,17µM*,18%,29%,u,u
Cn1c(=O)c(C=Nc2ccccc2)c(O)c2ccccc21,4.3µM*,-4%,x,0%,0%
CSc1ccccc1C(=O)Nc1cc(C)cc(C)c1,u,-1%,-19%,-2%,0%
Cc1ccc(-c2nc3ccccn3c2Nc2ccc3c(c2)OCO3)cc1,u,x,-6%,x,x
O=C(Nc1ccc(Cl)cc1)c1ccc2oc(=O)n(Cc3ccccc3)c2c1,5%,x,x,x,x
COc1ccc(C2C(C(=O)c3cccs3)=C(O)C(=O)N2Cc2cccnc2)cc1OC (stereo not given),19µM*,u,x,u,u
O=C(COc1ccc2oc(-c3ccccc3)cc(=O)c2c1)NCc1ccco1,2.4µM*,6%,-27%,u,16%
CCOC(=O)N1CCc2c(sc3c2c(=O)n(Cc2ccccc2)c(=O)n3Cc2cccc(Cl)c2)C1,3%,x,-9%,x,x
Cc1cc(C(=O)CSc2ncnc3ccccc23)c(C)n1C1CC1,u,15%,x,-6%,0%
Cc1ccccc1-c1nc2sc(-c3ccccc3)cc2c(=O)o1,4.8µM*,-34%,-5%,9%,6%
Cn1nnnc1SCC(=O)c1ccco1,8%,1%,-23%,0%,1%
CC(=O)c1ccccc1[N+](=O)[O-],x,x,2%,x,x
Cn1cccc1C(=O)OCC(=O)Nc1sccc1C#N,x,x,x,x,21µM*
CCCNC(=O)c1noc2c1CCc1ccccc1-2,19µM*,u,16µM*,u,u
O=c1cc(-c2ccccc2)oc2ccccc12,u,u,u,u,21µM*
COc1ccc(/C=C/C(=O)Nc2ccc(C(N)=O)cc2)cc1OC,-18%,-1%,x,2%,0%
O=C(Nc1nnc(-c2cccnc2)s1)c1cccs1,12µM*,u,x,29%,u
COCCCNC(=O)c1ccc(Cn2c(SCc3ccc(F)cc3)nc3cccnc32)cc1,3.4µM*,x,x,x,x
COc1ccc(OCC(=O)Nc2nnc(S(=O)(=O)N3CCCCCC3)s2)cc1,15µM*!,2%,x,-1%,-1%
CN1C=C/C(=C\c2cc[n+](C)c3ccccc23)c2ccccc21,17µM*,-39%,-82%,-32%,12%
SMILES,FLuc counter,NPC1 prom act,SMN2 splice up,Rab9 prom act,ELG1 genotox
CCn1cc(SCC(=O)N2CCOCC2)c2ccccc21,u,u,u,u,18µM*
Cc1ccc(OCCNc2cc(N3CCN(CCO)CC3)ccc2[N+](=O)[O-])cc1C,24µM*,0%,-4%,-5%,-2%
Cc1ccc(-c2cc(C(=O)O)n(Cc3ccccc3)n2)cc1,u,x,-20%,x,x
O=C(NCc1ccc(-c2nc3ccccc3s2)cc1)c1ccco1,6µM*,u,14%,u,14%
Cc1cccc(C(C)C)c1NC(=O)c1ccc2c(c1)CCCN2S(C)(=O)=O,-4%,x,-20%,x,x
COC(CNC(=O)c1coc2nc3ccccc3nc12)OC,11µM*,2%,x,0%,1%
Cc1ccc(C(=O)Nc2ccc(Cl)cc2C(F)(F)F)c(Cl)c1,11µM*,26%,u,u,27%
